HT1080 IDH1KD tx: qHTS for induction of synthetic lethality in tumor cells producing 2HG: qHTS for the HT-1080-IDH1KD cell line; actives 2% (n = 360,000); AID 686971, 2013; HT-1080 IDH1 knockdown viability, ATP luminescence, 48 h; Potency, µM (series often up to 46.1 µM), usual class: cytotoxic
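After a 2 h attachment period, IDH1KD HT-1080 cells took pin-transferred compound for 48 h at 37 °C; ATP-based luminescence after 10 min room-temperature reagent incubation reported viability.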
HT1080NT lethal: qHTS for induction of synthetic lethality in tumor cells producing 2HG: qHTS for the HT-1080-NT fibrosarcoma cell line. actives 1.6% (n = 360,000). HT-1080-NT fibrosarcoma viability, CellTiter-Glo ATP luminescence, 48 h. Potency, µM (top dose mostly 46.1 µM), hits mostly cytotoxic. AID 686970, 2013;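 note: NT is the 2HG producing partner of a matched IDH1 knockdown line; nearly all actives have a fitted effect of over 55% in size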
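Fibrosarcoma NT cells, 750 per well in 5% FBS RPMI, were exposed to compound for 48 hours. Viability: CellTiter-Glo luminescence.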
IL-1B inflam inh: qHTS for Inhibitors of Inflammasome Signaling: IL-1-beta AlphaLISA Primary Screen. THP-1 LPS/ATP IL-1B secretion, AlphaLISA, 16 h; active compounds read low. activity change, % at 57.5 µM. actives 4.7% (n = 360,000). AID 743279, 2014; in the data active = activity change below about -50%; inconclusive = mostly about -30% to -49%
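THP-1 cells pretreated 1 hr with compounds (up to 57.5 uM final), then stimulated with LPS (250 ng/mL final) plus ATP (1.25 mM final); secreted IL-1B measured by AlphaLISA after 16 hr, decreased signal indicating inhibition.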
TDP1 cell CPT: qHTS for Inhibitors of human tyrosyl-DNA phosphodiesterase 1 (TDP1): qHTS in cells in presence of CPT; chicken DT40 Tdp1-/-;hTDP1 cells + 20 nM CPT, ATP luminescence, 48 h; Potency, µM (titrated, usually from 46.2 µM), actives largely listed as inhibitors; actives 12% (n = 420,000); AID 686979, 2013; note: nearly all actives have a fitted effect of over 55% in size
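Cell growth measured by CellTiter-Glo luminescence after a minimum 48 h, 37 C compound exposure with 20 nM CPT in Tdp1-knockout DT40 cells stably expressing hTDP1, seeded 400/well; qHTS titration format.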
TDP1 cell noCPT: qHTS for Inhibitors of human tyrosyl-DNA phosphodiesterase 1 (TDP1): qHTS in cells in absence of CPT. DT40 Tdp1-/- hTDP1 cells, no CPT, ATP luminescence, 48 h. Potency, µM (series often up to 46.2 µM), hits mostly inhibitors. actives 15% (n = 420,000); note: nearly all actives have a fitted effect of over 55% in size
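No-CPT arm: Tdp1-/-;hTDP1 DT40 cells (400/well) plus compounds, incubated ≥48 hr at 37 °C. Readout CellTiter-Glo luminescence.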
ALOX12 inh: Primary qHTS assay for inhibitors of human arachidonate 12S-lipoxygenase (ALOX12): Round 2 | actives 1.1% (n = 580,000) | Potency, µM (highest dose often 108 µM), most hits filed as inhibitors | Polyunsaturated fatty acid lipoxygenase ALOX12 (Homo sapiens), P18054 | purified 12hLO, xylenol orange hydroperoxide absorbance | AID 1671190, 2021
Target sequence (P18054 whole entry, looked up): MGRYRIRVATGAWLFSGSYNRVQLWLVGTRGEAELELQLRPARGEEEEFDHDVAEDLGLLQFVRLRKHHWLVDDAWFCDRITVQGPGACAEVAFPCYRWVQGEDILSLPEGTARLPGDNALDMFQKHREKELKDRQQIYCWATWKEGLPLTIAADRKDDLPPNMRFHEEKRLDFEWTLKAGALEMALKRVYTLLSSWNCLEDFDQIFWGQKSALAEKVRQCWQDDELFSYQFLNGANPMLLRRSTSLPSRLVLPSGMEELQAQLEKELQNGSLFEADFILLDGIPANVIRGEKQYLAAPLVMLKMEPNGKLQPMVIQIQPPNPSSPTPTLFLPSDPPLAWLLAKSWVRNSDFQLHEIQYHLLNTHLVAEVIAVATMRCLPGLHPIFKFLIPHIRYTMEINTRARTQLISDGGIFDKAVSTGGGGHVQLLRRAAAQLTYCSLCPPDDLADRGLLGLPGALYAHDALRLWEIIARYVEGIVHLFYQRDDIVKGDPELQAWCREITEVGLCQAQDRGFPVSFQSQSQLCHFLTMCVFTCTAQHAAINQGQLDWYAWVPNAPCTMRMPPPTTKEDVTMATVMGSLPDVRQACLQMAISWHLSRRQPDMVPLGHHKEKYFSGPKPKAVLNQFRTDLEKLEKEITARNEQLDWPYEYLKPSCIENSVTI
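Hydroperoxide product was detected by ferrous iron/xylenol orange as the 573 to 405 nm absorbance ratio. Arachidonic acid at 40 uM (final) was turned over for 30 min at room temperature by 150 nM human 12hLO, pH 7.0 Hepes buffer, after 15 min compound preincubation.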
Hits are given with their value; . = inactive; ? = inconclusive; / = no result shown; [ ] = remark or other dose. The sample as a whole holds a higher share of hits than the screen did. Unless noted, calls come from the whole dose curve; as a rule, active = well fitted curve in the direction sought with a large enough effect; inconclusive = small, poorly fitted or top-dose-only effect, or another doubt; inactive = no such curve, though single readings can be large; an effect the other way counts as inactive or inconclusive.

SMILES	HT1080 IDH1KD tx	HT1080NT lethal	IL-1B inflam inh	TDP1 cell CPT	TDP1 cell noCPT	ALOX12 inh
Cc1ccc(NC(=O)c2ccc(OCc3ccccc3)cc2)cc1	/	/	/	/	/	.
CN(CC(=O)Nc1ccccc1Cl)CC(=O)Nc1ccccc1[N+](=O)[O-]	.	.	.	?	21µM	.
CCC(=O)N1CCc2cc(S(=O)(=O)CCC(=O)N3CCN(c4ccccc4Cl)CC3)ccc21	/	/	/	18µM	?	.
COc1ccccc1-c1ncc(CN2CCCC3(CCNCC3)CC2)cn1	/	/	/	/	/	.
CCOc1ccc(N2C(=O)C3Sc4[nH]c(=O)sc4C(/C=C/c4ccccc4)C3C2=O)cc1 (configuration not stated)	.	.	.	?	?	?
O=C(NCCc1ccccn1)c1cn2ccnc(-c3ccccc3)c2n1	/	/	/	/	/	.
Cc1ccc(CNCC(O)(c2ccccc2)c2ccccc2)cc1	.	.	.	?	21µM	.
O=C(CSc1cccc2cccnc12)Nc1cccc(S(=O)(=O)N2CCOCC2)c1	.	.	.	.	.	.
CCCCCC(=O)N1C[C@H](O)[C@@H](n2cc(-c3ccc(F)cc3)nn2)C[C@@H]1c1ccc(Cl)cc1	?	?	?	18.4µM	18.4µM	.
O=C(CSCc1cccs1)NCC1CC1	/	/	/	/	/	.
COc1ccc(C(CNC(=O)c2cc3ccccc3o2)N2CCCCC2)cc1 (configuration not stated)	.	.	?	?	21µM	.
Nc1ccsc1C(=O)N[C@@H]1COCC[C@@H]1OCc1cscn1	/	/	/	/	/	.
CC(=O)N1CCCC2(C1)CN(C)c1ccc(C(=O)NCCOc3ccccc3)cc12 (configuration not stated)	/	/	/	/	/	.
CCc1ccc(C(=O)N2CCC(n3cnnc3COC)CC2)cc1	/	/	/	/	/	.
Cc1nnc(N2CCC(C(=O)NCc3ccc(F)cc3)CC2)c2nn(-c3ccc(Cl)cc3)c(C)c12	/	/	/	16.4µM	?	?
CC(C)(C)C(=O)NC(=S)Nc1ccc(Cc2ccncc2)cc1	.	.	-65	?	?	.
CCCCN(C(=O)CCC(=O)Nc1cc(C)on1)C(C(=O)NC1CCCC1)c1cccc(OC)c1 (configuration not stated)	.	.	.	8.2µM	?	.
CCc1nnc(SC(CC)C(=O)Nc2cc(C)ccc2C)c2cc3occc3n12 (configuration not stated)	/	/	/	18.4µM	14.6µM	.
c1ccc2c(c1)ccn1c(Cc3ccsc3)c(C3CCCCC3)nc21	?	.	.	18µM	15µM	?
Cn1cccc1CN1CCC2(CC1)COc1ccccc1[S+](=O)([O-])N2	/	/	/	/	/	.[6.33 µM]
CC(C)Nc1ccc(-c2nc(-c3ccco3)no2)cc1[N+](=O)[O-]	/	/	/	?	16µM	.
Cc1[nH]n2c(=O)cc(-c3ccc([N+](=O)[O-])cc3)nc2c1-c1ccccc1	16µM	16µM	.	12µM	7.3µM	?
CCN(CC)CC(=O)c1c[nH]c2ccccc12	.	.	.	.	.	.
CC(Sc1nc(CN2CCOCC2)nc2ccccc12)C(=O)N1CCCCCC1 (configuration not stated)	/	/	/	/	/	.
O=C(NC(=S)Nc1ccccc1)c1cc(-c2ccccc2)nc2ccccc12	.	.	.	29.1µM	?	?
SMILES	HT1080 IDH1KD tx	HT1080NT lethal	IL-1B inflam inh	TDP1 cell CPT	TDP1 cell noCPT	ALOX12 inh
O=C(Nc1cccc([N+](=O)[O-])c1)N1CCN(c2ccccc2)CC1	.	.	.	.	?	.
COc1ccccc1C(=O)ON=C1c2ccccc2-c2ccccc21	.	.	.	.	23µM	.
CC1(c2ccc(OC(F)F)cc2)NC(=O)N(CC(=O)Nc2ccc3c(c2)OCO3)C1=O (configuration not stated)	?	?	.	16µM	?	.
CC(=O)N[C@@H](CCC(N)=O)C(=O)O	/	/	/	.	.	.[22.9 µM]
CCCCOc1cc(NCc2ccccc2)c2ncn(C(C)C)c2c1	?	.	.	23.1µM	20.6µM	?
Nc1ccc2c(c1)OC1(CCCCC1)O2	.	.	.	?	16.4µM	.
O=C(NCC1Cn2cccc2CN1Cc1ccccc1)c1n[nH]c2ccccc12 (configuration not stated)	/	/	/	/	/	.
CC1Cc2ccccc2N1c1ncnc(N)c1[N+](=O)[O-] (configuration not stated)	.	.	-92	4.1µM	1.5µM	.
CNc1snc(C)c1C(=O)OCC(=O)Nc1ccc(C)cc1F	.	.	.	?	10µM	.
Cc1ccc2oc(C(=O)N(Cc3sccc3C)C3CCS(=O)(=O)C3)c(C)c2c1 (configuration not stated)	/	/	/	5.8µM	5.17µM	.
CCCCN(CCCC)CC(O)COc1ccccc1C(=O)Nc1ccccc1 (configuration not stated)	?	?	-96	?	?	.
CCCCn1c(=O)[nH]c(=O)c2c1nc(CSc1nnc(C(F)(F)F)n1C)n2CC	/	/	/	/	/	.
CCN(CC)C(=O)CC(c1ccc(OC)cc1)c1c(OC)cc(OC)c2ccc(=O)oc12 (configuration not stated)	.	.	.	23µM	?	?
COc1ccc(-c2nc3sc(CCNC(=O)Cc4ccccc4)c(C)n3n2)cc1	/	/	/	15µM	21µM	?
CC(C)(C)NC[C@H](O)COc1ccccc1C1CCCC1	/	/	/	13µM	10µM	/
CCc1ccc(NCc2cc3c(C)nn(-c4ccccc4)c3[nH]c2=O)cc1	.	?	.	21µM	13µM	.
COc1ccc(NS(=O)(=O)c2cccc(C(=O)NCC(c3ccco3)N3CCCC3)c2)cc1 (configuration not stated)	.	.	.	.	.	.
Cc1ccnc(Nc2nc(C)c3ccccc3n2)n1	/	/	/	/	/	.
O=C(NCC(c1ccco1)N1CCCC1)c1cccc(S(=O)(=O)N2CCCCC2)c1 (configuration not stated)	.	.	.	?	?	.
CCN(C(=O)CN1C(=O)NC2(CCOCC2)C1=O)c1ccccc1	/	/	/	/	/	.
Cn1nc(CC(=O)NCc2cccc3ccccc23)c2ccccc2c1=O	?	.	.	7.3µM	9.2µM	.

Source: PubChem (National Center for Advancing Translational Sciences (NCATS))
